Measurements published in the supplement of paper PMC10849652.
Targets with a hit are over-represented here; the source holds about 8,800 in all. About 0.5% of all pairs of compound and target were hits. A number with no mark means an inactive call.

Experiments:
Assay in all cases: log2 fold change, soluble protein after heating vs DMSO (PISA); higher = thermal stabilisation; K562 lysate, 10 uM; active = over 0.2 and 3.5 SD of the protein, either way, in both replicates (recomputed)
[1] = compound: NCC(=O)Nc1ccc(-n2nc(C(F)(F)F)cc2-c2ccc3c(ccc4ccccc43)c2)cc1
How it was run: (§1)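 Soluble protein was defined as the supernatant remaining after 21,000xg for 90 min, following pooling of heated aliquots and adjustment to 0.5% NP-40 at 4°C. Before that, crude K562 extract at 1 mg/mL protein in PBS pH 7.4 with 1 mM MgCl2 was treated with 10 μM compound for 30 min and heated for 3 min across 48°C-58°C. Quantification used TMTpro 16plex LC-MS/MS with channel sums equalised, and values are log-two fold changes in thermal stability relative to solvent controls from duplicates.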

vorinostat = compound: O=C(CCCCCCC(=O)Nc1ccccc1)NO [vorinostat]
How it was run: as §1

silmitasertib = compound: O=C(O)c1ccc2c(c1)nc(Nc1cccc(Cl)c1)c1ccncc12 [silmitasertib]
How it was run: as §1

[2] = compound: O=C1NC(=O)C(c2cnc3ccccn23)=C1c1cn2c3c(cc(F)cc13)CN(C(=O)N1CCCCC1)CC2
How it was run: as §1

entospletinib = compound: c1cn2cc(-c3ccc4cn[nH]c4c3)nc(Nc3ccc(N4CCOCC4)cc3)c2n1 [entospletinib]
How it was run: as §1

Sequence of UniProt Q9BQQ3 (Q9BQQ3 whole entry, looked up): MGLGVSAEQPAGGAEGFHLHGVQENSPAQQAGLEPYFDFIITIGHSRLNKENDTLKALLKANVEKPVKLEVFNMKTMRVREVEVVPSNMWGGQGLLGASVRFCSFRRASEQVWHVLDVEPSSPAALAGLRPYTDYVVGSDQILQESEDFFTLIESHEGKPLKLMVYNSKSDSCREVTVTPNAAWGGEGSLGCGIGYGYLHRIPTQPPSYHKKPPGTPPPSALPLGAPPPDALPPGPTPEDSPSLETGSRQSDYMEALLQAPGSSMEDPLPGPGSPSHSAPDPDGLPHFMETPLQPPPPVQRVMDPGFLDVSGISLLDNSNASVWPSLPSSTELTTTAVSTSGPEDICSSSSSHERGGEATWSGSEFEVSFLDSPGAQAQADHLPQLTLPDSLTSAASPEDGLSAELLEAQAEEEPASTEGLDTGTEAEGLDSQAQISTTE
Sequence of UniProt Q14145 (Q14145 whole entry, looked up): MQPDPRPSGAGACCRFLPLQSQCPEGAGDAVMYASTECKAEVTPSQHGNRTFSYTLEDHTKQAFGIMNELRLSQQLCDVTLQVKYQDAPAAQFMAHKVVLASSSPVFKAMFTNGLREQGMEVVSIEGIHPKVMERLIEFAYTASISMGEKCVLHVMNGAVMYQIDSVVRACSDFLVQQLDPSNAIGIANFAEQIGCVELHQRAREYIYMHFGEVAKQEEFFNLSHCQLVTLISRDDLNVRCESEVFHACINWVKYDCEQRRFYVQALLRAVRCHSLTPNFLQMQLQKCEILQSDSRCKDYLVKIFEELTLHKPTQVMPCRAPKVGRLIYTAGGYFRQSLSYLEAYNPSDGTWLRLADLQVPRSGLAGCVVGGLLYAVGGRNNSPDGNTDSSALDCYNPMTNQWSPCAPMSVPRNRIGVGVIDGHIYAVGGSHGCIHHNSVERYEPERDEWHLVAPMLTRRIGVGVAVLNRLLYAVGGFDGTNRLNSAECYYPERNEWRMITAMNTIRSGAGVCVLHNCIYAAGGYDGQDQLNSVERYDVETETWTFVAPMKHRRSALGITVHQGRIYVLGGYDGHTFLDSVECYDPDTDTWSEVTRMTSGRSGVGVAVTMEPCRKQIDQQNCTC
Sequence of UniProt Q99871 (Q99871 whole entry, looked up): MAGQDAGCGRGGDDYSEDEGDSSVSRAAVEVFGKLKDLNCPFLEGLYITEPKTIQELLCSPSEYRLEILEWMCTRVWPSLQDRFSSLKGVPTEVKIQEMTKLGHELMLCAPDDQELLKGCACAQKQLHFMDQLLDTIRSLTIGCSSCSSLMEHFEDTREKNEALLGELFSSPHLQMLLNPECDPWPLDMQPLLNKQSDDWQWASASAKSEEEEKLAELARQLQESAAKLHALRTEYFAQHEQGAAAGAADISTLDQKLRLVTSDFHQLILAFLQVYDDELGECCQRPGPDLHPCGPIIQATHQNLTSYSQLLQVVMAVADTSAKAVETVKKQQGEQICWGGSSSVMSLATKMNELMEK
Sequence of UniProt Q92759 (Q92759 whole entry, looked up): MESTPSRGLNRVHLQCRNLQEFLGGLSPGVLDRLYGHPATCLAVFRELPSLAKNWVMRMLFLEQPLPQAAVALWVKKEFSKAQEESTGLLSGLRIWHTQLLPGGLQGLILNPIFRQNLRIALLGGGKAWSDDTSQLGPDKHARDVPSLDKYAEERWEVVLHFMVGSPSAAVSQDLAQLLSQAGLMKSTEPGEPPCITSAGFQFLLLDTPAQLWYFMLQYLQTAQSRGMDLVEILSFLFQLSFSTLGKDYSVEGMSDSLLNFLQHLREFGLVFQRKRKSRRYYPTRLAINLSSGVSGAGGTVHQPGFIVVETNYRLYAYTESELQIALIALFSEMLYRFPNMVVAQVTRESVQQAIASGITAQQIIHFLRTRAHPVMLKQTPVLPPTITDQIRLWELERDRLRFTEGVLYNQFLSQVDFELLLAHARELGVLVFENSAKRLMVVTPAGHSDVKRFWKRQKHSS
Sequence of UniProt Q8N201 (Q8N201 whole entry, looked up): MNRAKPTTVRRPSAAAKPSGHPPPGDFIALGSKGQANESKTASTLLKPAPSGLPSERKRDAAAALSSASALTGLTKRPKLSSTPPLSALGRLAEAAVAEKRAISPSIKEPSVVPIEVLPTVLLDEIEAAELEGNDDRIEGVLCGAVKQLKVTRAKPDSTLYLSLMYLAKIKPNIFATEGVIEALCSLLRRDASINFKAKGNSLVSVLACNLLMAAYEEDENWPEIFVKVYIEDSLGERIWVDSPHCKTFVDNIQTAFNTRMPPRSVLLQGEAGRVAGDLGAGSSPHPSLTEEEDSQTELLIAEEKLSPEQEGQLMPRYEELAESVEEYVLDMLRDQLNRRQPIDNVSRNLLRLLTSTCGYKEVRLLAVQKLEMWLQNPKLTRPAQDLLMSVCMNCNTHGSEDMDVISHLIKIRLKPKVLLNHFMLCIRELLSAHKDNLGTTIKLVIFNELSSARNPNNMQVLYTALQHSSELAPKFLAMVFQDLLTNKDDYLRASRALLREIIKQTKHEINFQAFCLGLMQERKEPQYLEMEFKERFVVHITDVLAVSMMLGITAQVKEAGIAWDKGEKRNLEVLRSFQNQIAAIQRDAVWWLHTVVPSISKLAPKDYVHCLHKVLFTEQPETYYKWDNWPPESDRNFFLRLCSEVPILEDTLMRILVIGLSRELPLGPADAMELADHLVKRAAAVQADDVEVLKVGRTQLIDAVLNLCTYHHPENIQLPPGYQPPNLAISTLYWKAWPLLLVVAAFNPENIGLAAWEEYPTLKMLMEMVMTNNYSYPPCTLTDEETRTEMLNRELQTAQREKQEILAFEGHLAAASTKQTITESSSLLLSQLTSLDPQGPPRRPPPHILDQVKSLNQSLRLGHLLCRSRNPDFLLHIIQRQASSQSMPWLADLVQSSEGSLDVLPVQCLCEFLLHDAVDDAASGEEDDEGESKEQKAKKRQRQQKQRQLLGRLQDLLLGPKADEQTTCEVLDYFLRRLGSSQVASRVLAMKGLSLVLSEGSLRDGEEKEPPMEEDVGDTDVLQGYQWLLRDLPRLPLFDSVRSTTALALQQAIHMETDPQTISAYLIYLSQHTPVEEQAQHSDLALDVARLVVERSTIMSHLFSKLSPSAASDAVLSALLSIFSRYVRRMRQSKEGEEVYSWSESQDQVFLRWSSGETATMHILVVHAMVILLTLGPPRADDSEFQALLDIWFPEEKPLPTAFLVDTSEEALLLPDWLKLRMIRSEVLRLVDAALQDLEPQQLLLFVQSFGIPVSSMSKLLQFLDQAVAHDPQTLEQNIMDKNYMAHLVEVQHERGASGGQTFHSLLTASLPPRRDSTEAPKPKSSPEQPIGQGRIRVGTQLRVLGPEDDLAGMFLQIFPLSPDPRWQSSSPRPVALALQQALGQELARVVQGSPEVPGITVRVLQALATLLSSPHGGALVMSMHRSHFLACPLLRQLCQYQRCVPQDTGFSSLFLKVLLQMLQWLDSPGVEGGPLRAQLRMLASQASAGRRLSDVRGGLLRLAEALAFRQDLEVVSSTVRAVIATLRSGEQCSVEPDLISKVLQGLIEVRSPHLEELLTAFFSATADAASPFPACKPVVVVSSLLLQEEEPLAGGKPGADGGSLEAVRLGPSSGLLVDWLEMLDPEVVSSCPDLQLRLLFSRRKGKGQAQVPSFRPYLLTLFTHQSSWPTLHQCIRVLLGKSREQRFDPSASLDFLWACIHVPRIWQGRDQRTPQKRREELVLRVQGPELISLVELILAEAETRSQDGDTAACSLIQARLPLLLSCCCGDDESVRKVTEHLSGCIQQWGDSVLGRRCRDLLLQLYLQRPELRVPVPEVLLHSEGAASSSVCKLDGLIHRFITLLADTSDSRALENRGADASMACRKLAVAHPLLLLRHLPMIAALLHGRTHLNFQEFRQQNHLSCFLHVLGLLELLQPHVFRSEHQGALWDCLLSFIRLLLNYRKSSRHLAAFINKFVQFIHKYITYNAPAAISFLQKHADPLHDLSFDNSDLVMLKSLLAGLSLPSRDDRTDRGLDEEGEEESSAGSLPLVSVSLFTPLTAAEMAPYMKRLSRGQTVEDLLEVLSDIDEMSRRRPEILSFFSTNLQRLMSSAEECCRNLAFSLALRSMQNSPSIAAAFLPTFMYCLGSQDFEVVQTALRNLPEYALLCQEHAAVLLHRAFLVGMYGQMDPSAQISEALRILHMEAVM
Sequence of UniProt Q13322 (Q13322 whole entry, looked up): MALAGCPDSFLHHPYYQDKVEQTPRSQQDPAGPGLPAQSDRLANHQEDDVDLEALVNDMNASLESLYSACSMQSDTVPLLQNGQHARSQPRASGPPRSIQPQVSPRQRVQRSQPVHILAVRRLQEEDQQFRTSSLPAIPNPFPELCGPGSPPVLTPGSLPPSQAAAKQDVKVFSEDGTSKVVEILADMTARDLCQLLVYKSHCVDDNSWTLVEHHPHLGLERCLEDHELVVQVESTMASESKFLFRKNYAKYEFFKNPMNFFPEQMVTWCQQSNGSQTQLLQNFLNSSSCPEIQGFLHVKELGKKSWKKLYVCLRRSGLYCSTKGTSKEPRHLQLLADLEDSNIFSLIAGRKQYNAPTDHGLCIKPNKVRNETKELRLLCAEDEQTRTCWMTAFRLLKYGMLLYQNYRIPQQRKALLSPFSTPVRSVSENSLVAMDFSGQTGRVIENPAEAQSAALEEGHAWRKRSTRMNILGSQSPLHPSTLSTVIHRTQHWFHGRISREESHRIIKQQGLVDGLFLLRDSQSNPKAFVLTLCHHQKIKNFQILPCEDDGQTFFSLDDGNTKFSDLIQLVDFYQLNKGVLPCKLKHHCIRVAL
Sequence of UniProt Q99714 (Q99714 whole entry, looked up): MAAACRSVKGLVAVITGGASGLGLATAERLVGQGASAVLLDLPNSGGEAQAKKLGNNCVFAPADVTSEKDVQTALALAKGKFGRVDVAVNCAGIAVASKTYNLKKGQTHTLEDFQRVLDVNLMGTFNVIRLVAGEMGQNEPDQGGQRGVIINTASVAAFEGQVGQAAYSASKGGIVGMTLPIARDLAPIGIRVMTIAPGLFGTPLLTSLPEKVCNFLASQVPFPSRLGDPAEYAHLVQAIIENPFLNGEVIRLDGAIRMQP

Target	log2 fold change [1]	log2 fold change (vorinostat)	log2 fold change (silmitasertib)	log2 fold change [2]	log2 fold change (entospletinib)
GOLPH3L (UniProt Q9H4A5)	-0.061	-0.035	-0.002	0.047	0.048
HDLBP, A0A024R4E5	0.009	-0.427 (active)	-0.013	0.004	0.009
HDHD5 (UniProt Q9BXW7)	0.018	-0.249 (active)	0.043	-0.002	-0.059
HK1 isoform 2 (UniProt P19367)	0.012	-0.264 (active)	0.028	-0.002	0.011
HEATR6 (UniProt Q6AI08)	-0.005	-0.466 (active)	0.047	-0.026	0
GNL3 (UniProt Q9BVP2)	0.017	-0.142	0.008	-0.041	0.018
GMPS (UniProt P49915)	0.017	-0.553 (active)	0.028	0.002	0.01
IMPDH2 (UniProt P12268)	0.002	-1.14 (active)	0.004	0.004	0.014
GRB10 (UniProt Q13322)	-0.001	-0.402 (active)	0.065	0.008	0.007
IMPDH1 isoform 6 (UniProt P20839)	0.029	-0.897 (active)	-0.003	0.004	0.023
GMDS (UniProt O60547)	0.027	-0.309 (active)	0.041	-0.016	0.032
HSPA14 (UniProt Q0VDF9)	-0.022	-0.226 (active)	0.035	-0.007	-0.009
KARS1 (UniProt Q15046)	0.021	-0.011	0.022	-0.026	0.006
HSP90AA4P (UniProt Q58FG1)	0.026	0.047	-0.087	-0.047	0.017
HSPB1 (UniProt P04792)	0.019	-0.013	-0.027	-0.001	0.013
H3-3A (UniProt P84243)	0.021	-0.077	0	0.026	-0.035
INPP4A (UniProt Q96PE3)	0.016	-0.106	0.002	-0.013	0.006
INTS1 (UniProt Q8N201)	0.014	-0.409 (active)	0.027	-0.034	0.003
ILKAP (UniProt Q9H0C8)	-0.05	-0.288 (active)	0.053	-0.024	-0.001
HDAC3 (UniProt O15379)	-0.016	-0.264 (active)	-0.027	-0.008	0
GORASP1 (UniProt Q9BQQ3)	-0.041	-0.01	0.067	-0.018	-0.09

Target	log2 fold change [1]	log2 fold change (vorinostat)	log2 fold change (silmitasertib)	log2 fold change [2]	log2 fold change (entospletinib)
HSD17B10 (UniProt Q99714)	0.04	-0.826 (active)	-0.011	-0.025	-0.004
GOLGA1 (UniProt Q92805)	0.048	0.07	0.01	-0.076	-0.014
HDAC1 (UniProt Q13547)	0.018	0.644 (active)	-0.008	-0.015	0.008
GTF2H4 (UniProt Q92759)	0.01	-0.24 (active)	-0.021	-0.021	0.046
GSTZ1 (UniProt G3V4T6)	0.088	0.167	-0.002	-0.015	-0.031
GSK3B isoform 2 (UniProt P49841)	0.02	0.253	0.421	0.657	0.05
HLCS (UniProt P50747)	-0.048	-0.054	-0.012	0.004	0.009
GNE isoform 2 (UniProt Q9Y223)	0.056	-0.443 (active)	0.023	0.012	0.017
HECW2 (UniProt Q9P2P5)	-0.018	-0.058	0.011	-0.004	-0.09
HMGN4 (UniProt O00479)	-0.095	0.192	-0.012	0.067	0.163
HAUS7 isoform 2 (UniProt Q99871)	-0.091	-0.416 (active)	-0.029	-0.026	-0.124
IARS2 (UniProt Q9NSE4)	-0.002	0.079	-0.01	-0.021	0.01
GSE1 (UniProt Q14687)	0.029	-0.286 (active)	-0.006	-0.006	-0.017
KCT2 (UniProt Q8NC54)	0.015	0.157	0.005	-0.04	-0.026
HAUS8 (UniProt Q9BT25)	0.083	-0.38 (active)	0.022	0.018	-0.051
HAUS6 (UniProt Q7Z4H7)	-0.057	-0.3 (active)	0.014	0.007	0.015
GSK3A (UniProt P49840)	-0.019	0.265	0.382	0.456	0.014
HMGN5 (UniProt P82970)	-0.014	0.14	0.002	-0.005	0.002
GYPA (UniProt P02724)	-0.028	0.152	-0.097	-0.04	0.019
KEAP1 (UniProt Q14145)	-0.019	-0.262 (active)	-0.008	-0.022	0.001
